Measurements: PubChem BioAssay AID1159580 (chemical genetic matrix, 2015)
The campaign covered roughly 5,500 compounds. About 2,000 (36%) were called active. Roughly 18% stayed inconclusive and do not appear here. The list shows a part of the results. A number with no mark means an inactive call. No stated cut-off is given here; in the data, active means normalized growth mostly below about 0.91 (no sharp cut-off); inconclusive means no clear call, values can overlap the other calls; inactive means mostly above about 0.92.

Experiment: chemical genetic growth profiling, strain panel (AID 1159580);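 further: tested at 20 µM; growth read once vehicle control cultures reached saturation at 30 °C; 1 = growth at the plate median or of vehicle wells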
Conditions: growth OD

In the case of `C[C@]12CCC3c4ccc(O)cc4CCC3C1CCC2=O` (stereo partly drawn), the normalized growth (S. cerevisiae deletion strains, locus YJR066W, strain TOR1, stronger effect = lower value) is reported as 0.953, the normalized growth (S. cerevisiae deletion strains, locus YJR075W, strain HOC1, stronger effect = lower value) is reported as 0.977 and the normalized growth (S. cerevisiae deletion strains, locus YKL009W, strain mrt4, stronger effect = lower value) is reported as 0.905. For the same compound, the normalized growth (S. cerevisiae deletion strains, locus YKL068W, stronger effect = lower value) was 1, the normalized growth (S. cerevisiae deletion strains, locus YKL085W, strain MDH1 (second series), stronger effect = lower value) was 1.02 and the normalized growth (S. cerevisiae deletion strains, locus YKL085W, strain MDH1, stronger effect = lower value) was 1.02. The normalized growth (S. cerevisiae deletion strains, locus YKL160W, strain elf1, stronger effect = lower value) was 0.994, the normalized growth (S. cerevisiae deletion strains, locus YKR001C, strain vps1, stronger effect = lower value) was 0.854 (active) and the normalized growth (S. cerevisiae deletion strains, locus YKR026C, strain gcn3, stronger effect = lower value) was 1.02. The normalized growth (S. cerevisiae deletion strains, locus YKR091W, strain srl3, stronger effect = lower value) was 1.02, the normalized growth (S. cerevisiae deletion strains, locus YLL001W, strain dnm1, stronger effect = lower value) was 1.05 and the normalized growth (S. cerevisiae deletion strains, locus YLL026W, stronger effect = lower value) was 0.999. The normalized growth (S. cerevisiae deletion strains, locus YLL041C, strain sdh2, stronger effect = lower value) was 1.02, the normalized growth (S. cerevisiae deletion strains, locus YLR027C, strain aat2, stronger effect = lower value) was 0.973 and the normalized growth (S. cerevisiae deletion strains, locus YLR039C, strain RIC1, stronger effect = lower value) was 0.56 (active). The normalized growth (S. cerevisiae deletion strains, locus YLR058C, strain SHM2, stronger effect = lower value) was 0.97, the normalized growth (S. cerevisiae deletion strains, locus YLR102C, strain apc9, stronger effect = lower value) was 1 and the normalized growth (S. cerevisiae deletion strains, locus YLR113W, strain HOG1, stronger effect = lower value) was 0.98. The normalized growth (S. cerevisiae deletion strains, locus YLR221C, strain rsa3, stronger effect = lower value) was 1, the normalized growth (S. cerevisiae deletion strains, locus YLR258W, strain gsy2, stronger effect = lower value) was 0.975 and the normalized growth (S. cerevisiae deletion strains, locus YLR262C, strain YPT6 (second series), stronger effect = lower value) was 0.609 (active). For the same compound, the normalized growth (S. cerevisiae deletion strains, locus YLR262C, strain YPT6, stronger effect = lower value) was 0.558 (active), the normalized growth (S. cerevisiae deletion strains, locus YLR268W, strain sec22, stronger effect = lower value) was 0.976 and the normalized growth (S. cerevisiae deletion strains, locus YLR320W, strain mms22, stronger effect = lower value) was 0.873 (active). It also gave a normalized growth (S. cerevisiae deletion strains, locus YLR330W, strain CHS5, stronger effect = lower value) of 1, a normalized growth (S. cerevisiae deletion strains, locus YLR342W, strain FKS1 (second series), stronger effect = lower value) of 0.882 and a normalized growth (S. cerevisiae deletion strains, locus YLR342W, strain FKS1, stronger effect = lower value) of 1. It also gave a normalized growth (S. cerevisiae deletion strains, locus YLR357W, strain rsc2, stronger effect = lower value) of 1.04, a normalized growth (S. cerevisiae deletion strains, locus YLR370C, strain arc18, stronger effect = lower value) of 1.02 and a normalized growth (S. cerevisiae deletion strains, locus YLR371W, strain rom2, stronger effect = lower value) of 1.02. For the same compound, the normalized growth (S. cerevisiae deletion strains, locus YLR384C, strain iki3, stronger effect = lower value) was 1.02, the normalized growth (S. cerevisiae deletion strains, locus YLR418C, strain cdc73, stronger effect = lower value) was 0.985 and the normalized growth (S. cerevisiae deletion strains, locus YML016C, strain PPZ1, stronger effect = lower value) was 0.986. For the same compound, the normalized growth (S. cerevisiae deletion strains, locus YML032C, strain rad52, stronger effect = lower value) was 0.924, the normalized growth (S. cerevisiae deletion strains, locus YML120C, strain ndi1, stronger effect = lower value) was 1.03 and the normalized growth (S. cerevisiae deletion strains, locus YML124C, strain tub3, stronger effect = lower value) was 1.02. For the same compound, the normalized growth (S. cerevisiae deletion strains, locus YMR058W, strain fet3, stronger effect = lower value) was 0.928, the normalized growth (S. cerevisiae deletion strains, locus YMR078C, strain ctf18, stronger effect = lower value) was 0.987 and the normalized growth (S. cerevisiae deletion strains, locus YMR125W, strain sto1, stronger effect = lower value) was 1.06. For the same compound, the normalized growth (S. cerevisiae deletion strains, locus YMR129W, stronger effect = lower value) was 1.02, the normalized growth (S. cerevisiae deletion strains, locus YMR205C, strain PFK2, stronger effect = lower value) was 1.03 and the normalized growth (S. cerevisiae deletion strains, locus YMR223W, strain ubp8, stronger effect = lower value) was 0.987. The normalized growth (S. cerevisiae deletion strains, locus YMR231W, strain pep5, stronger effect = lower value) was 0.993, the normalized growth (S. cerevisiae deletion strains, locus YMR307W, strain GAS1, stronger effect = lower value) was 0.797 and the normalized growth (S. cerevisiae deletion strains, locus YNL067W, strain RPL9B, stronger effect = lower value) was 1. It also gave a normalized growth (S. cerevisiae deletion strains, locus YNL071W, strain lat1, stronger effect = lower value) of 0.937, a normalized growth (S. cerevisiae deletion strains, locus YNL183C, strain NPR1, stronger effect = lower value) of 0.936 and a normalized growth (S. cerevisiae deletion strains, locus YNL209W, strain ssb2, stronger effect = lower value) of 1.02. The normalized growth (S. cerevisiae deletion strains, locus YNL233W, strain BNI4, stronger effect = lower value) was 0.976, the normalized growth (S. cerevisiae deletion strains, locus YNL248C, strain rpa49, stronger effect = lower value) was 0.956 and the normalized growth (S. cerevisiae deletion strains, locus YNL250W, strain rad50, stronger effect = lower value) was 0.922. For the same compound, the normalized growth (S. cerevisiae deletion strains, locus YNL271C, strain bni1, stronger effect = lower value) was 0.966, the normalized growth (S. cerevisiae deletion strains, locus YNL298W, strain CLA4, stronger effect = lower value) was 0.902 (active) and the normalized growth (S. cerevisiae deletion strains, locus YNL307C, strain MCK1, stronger effect = lower value) was 0.96. For the same compound, the normalized growth (S. cerevisiae deletion strains, locus YNL322C, strain KRE1 (second series), stronger effect = lower value) was 1.05, the normalized growth (S. cerevisiae deletion strains, locus YNL322C, strain KRE1, stronger effect = lower value) was 1.01 and the normalized growth (S. cerevisiae deletion strains, locus YNR049C, strain mso1, stronger effect = lower value) was 1.03. For the same compound, the normalized growth (S. cerevisiae deletion strains, locus YNR052C, strain pop2, stronger effect = lower value) was 0.917, the normalized growth (S. cerevisiae deletion strains, locus YOL006C, strain TOP1, stronger effect = lower value) was 0.838 and the normalized growth (S. cerevisiae deletion strains, locus YOL012C, strain htz1) was 1.42. It also gave a normalized growth (S. cerevisiae deletion strains, locus YOL147C, strain pex11, stronger effect = lower value) of 1, a normalized growth (S. cerevisiae deletion strains, locus YOR001W, strain rrp6, stronger effect = lower value) of 0.946 and a normalized growth (S. cerevisiae deletion strains, locus YOR061W, strain CKA2, stronger effect = lower value) of 0.969. For the same compound, the normalized growth (S. cerevisiae deletion strains, locus YOR069W, strain VPS5, stronger effect = lower value) was 1, the normalized growth (S. cerevisiae deletion strains, locus YOR070C, strain gyp1, stronger effect = lower value) was 0.997 and the normalized growth (S. cerevisiae deletion strains, locus YOR080W, strain dia2, stronger effect = lower value) was 1.02. For the same compound, the normalized growth (S. cerevisiae deletion strains, locus YOR083W, strain WHI5, stronger effect = lower value) was 0.98, the normalized growth (S. cerevisiae deletion strains, locus YOR106W, strain vam3, stronger effect = lower value) was 1.02 and the normalized growth (S. cerevisiae deletion strains, locus YOR136W, strain idh2, stronger effect = lower value) was 0.991. For the same compound, the normalized growth (S. cerevisiae deletion strains, locus YOR144C, strain elg1, stronger effect = lower value) was 0.999, the normalized growth (S. cerevisiae deletion strains, locus YOR184W, strain ser1, stronger effect = lower value) was 0.714 (active) and the normalized growth (S. cerevisiae deletion strains, locus YOR231W, strain MKK1, stronger effect = lower value) was 0.969. For the same compound, the normalized growth (S. cerevisiae deletion strains, locus YOR265W, strain rbl2, stronger effect = lower value) was 1, the normalized growth (S. cerevisiae deletion strains, locus YOR270C, strain vph1, stronger effect = lower value) was 0.831 and the normalized growth (S. cerevisiae deletion strains, locus YOR290C, strain snf2, stronger effect = lower value) was 0.941. The normalized growth (S. cerevisiae deletion strains, locus YOR316C, strain cot1, stronger effect = lower value) was 0.991, the normalized growth (S. cerevisiae deletion strains, locus YPL051W, strain arl3, stronger effect = lower value) was 0.934 and the normalized growth (S. cerevisiae deletion strains, locus YPL055C, strain LGE1, stronger effect = lower value) was 0.863. It also gave a normalized growth (S. cerevisiae deletion strains, locus YPL078C, strain atp4, stronger effect = lower value) of 0.954, a normalized growth (S. cerevisiae deletion strains, locus YPL106C, strain sse1, stronger effect = lower value) of 1.03 and a normalized growth (S. cerevisiae deletion strains, locus YPL240C, strain hsp82, stronger effect = lower value) of 1.01. It also gave a normalized growth (S. cerevisiae deletion strains, locus YPL256C, strain CLN2, stronger effect = lower value) of 1.02, a normalized growth (S. cerevisiae deletion strains, locus YPR119W, strain clb2, stronger effect = lower value) of 1 and a normalized growth (S. cerevisiae deletion strains, locus YPR141C, strain kar3, stronger effect = lower value) of 1. The normalized growth (S. cerevisiae deletion strains, locus YPR163C, strain tif3, stronger effect = lower value) was 0.927, the normalized growth (S. cerevisiae deletion strains, locus YPR167C, strain met16, stronger effect = lower value) was 0.998 and the normalized growth (S. cerevisiae deletion strains, strain wtn01, stronger effect = lower value) was 0.967. For the same compound, the normalized growth (S. cerevisiae strains, strain wild type, stronger effect = lower value) was 1.
